Screening data deposited in PubChem by several laboratories.
NLRP3 yeast inh: blocks the NALP3 inflammasome reconstituted in yeast | Yeast reconstituted NLRP3/ASC/caspase-1, beta-gal luminescence, 24 h | inhibition, % at 10 µM | 330,000 tested, 0.39% active;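 active = inhibition of 50% or more; inactive = inhibition below 50%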;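 also: plate controls were induced DMSO wells for no effect and uninduced yeast grown without galactose for full effect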
tim23-1 inh: growth inhibitors of tim23-1 mutant yeast; inhibition, % at 20 µM; S. cerevisiae tim23-1 growth, BacTiter-Glo luminescence, 24 h; 330,000 tested, 1.3% active;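 active = growth inhibition of the mutant yeast at or above 50%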;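 also: temperature-sensitive mutant grown at 25 °C; plate controls were DMSO-treated mutant yeast for no effect and medium wells lacking yeast for full effect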
SKKanGAS inh: SKKanGAS growth inhibition | S. pyogenes SKKanGAS, kanamycin growth, BacTiter-Glo, 6 h | inhibition, % at 7.5 µM | 300,000 tested, 1.3% active;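 active = mean replicate score, as percent of positive control median, at least 50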;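 also: strain carries kanamycin resistance gene driven by streptokinase promoter and grows in 40 µg/ml kanamycin; loss of luminescence reflects streptokinase promoter inhibition or plain growth inhibition; 0% = median of DMSO wells and 100% = positive control at its reference dose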
NALP1 yeast inh: blocks the NALP1 inflammasome reconstituted in yeast | S. cerevisiae NALP1/ASC/caspase-1 growth, X-gal OD620, 72 h | inhibition, % at 10 µM | 280,000 tested, 0.61% active; in the data active = inhibition mostly above about 24%, no sharp cut-off; inactive = mostly below about 32%
TIM10 inh: TIM10 yeast growth inhibition; S. cerevisiae TIM10 strain growth, BacTiter-Glo luminescence, 24 h; AID 463195; inhibition, % at 10 µM; 330,000 tested, 1.4% active;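 active = inhibition of 40% or more at the single tested concentration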;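 also: wild-type TIM10 isogenic control strain grown at permissive 25 °C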
tim10-1 inh: tim10-1 yeast growth inhibition. S. cerevisiae tim10-1 ts strain growth, BacTiter-Glo, 24 h. inhibition, % at 20 µM. 330,000 tested, 2.2% active;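 active = inhibition of at least 40%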;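 also: mutant grown at 25 °C; 0% = DMSO wells with yeast and 100% = wells holding no yeast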
Numbers without * were called inactive. The list is not random: actives were taken first. Their share in the collection is about 4.9%.

For CC(=O)Nc1cccc(NC(=O)COc2ccc3c(c2)OCO3)c1 the results were NLRP3 yeast inh 14, tim23-1 inh -8, SKKanGAS inh -2, NALP1 yeast inh -24, TIM10 inh -6 and tim10-1 inh -9.
Screening CC(=O)NC(=S)Nc1ccc(NC(=S)NC(=O)/C=C/c2ccco2)cc1 returned NLRP3 yeast inh 10, tim23-1 inh 9, SKKanGAS inh 83*, TIM10 inh 6 and tim10-1 inh 5.
Screening CCOC(=O)C1CCCN(C(=O)Nc2c(-c3ccccc3)noc2C)C1 (stereo unspecified) returned NLRP3 yeast inh 10, tim23-1 inh -12, SKKanGAS inh -6, NALP1 yeast inh 36*, TIM10 inh 2 and tim10-1 inh -6.
Screening Clc1cccc(OCCN2CCN(CCOc3cccc(Cl)c3)CC2)c1 returned NLRP3 yeast inh 40, tim23-1 inh -132, SKKanGAS inh 2, NALP1 yeast inh 64*, TIM10 inh -37 and tim10-1 inh -47.
For COc1ccc(N2CCN(CCC(O)c3ccc4ccccc4c3)CC2)cc1 (stereo unspecified) the results were NLRP3 yeast inh 28, tim23-1 inh -22, SKKanGAS inh 0, NALP1 yeast inh 40*, TIM10 inh -67 and tim10-1 inh -27.
`COc1ccc(N2CC(C(=O)Nc3cccc(OC(C)C)c3)CC2=O)cc1` (stereo unspecified) gave NLRP3 yeast inh 22, tim23-1 inh 7, SKKanGAS inh -1, NALP1 yeast inh 4, TIM10 inh -3 and tim10-1 inh 6.
Screening COc1ccc(NC(=O)CSc2nc(O)cc(=O)n2-c2ccccc2)cc1 returned NLRP3 yeast inh 6, tim23-1 inh 6, SKKanGAS inh 88*, NALP1 yeast inh 5, TIM10 inh 13 and tim10-1 inh 2.
O=c1cc(O)c2c(=O)n(-c3ccccc3)c3c(c2o1)CCCCC3 was read as NLRP3 yeast inh 7, tim23-1 inh 15, SKKanGAS inh 43, NALP1 yeast inh 25, TIM10 inh 4 and tim10-1 inh -6.
`O=C(c1noc2c1CCc1ccccc1-2)N1CCOCC1` gave NLRP3 yeast inh 20, tim23-1 inh 6, SKKanGAS inh 0, TIM10 inh -13 and tim10-1 inh 4.
Screening COc1ccc(C(=O)NNC(=S)NC(=O)c2ccc(Br)o2)cc1OC returned NLRP3 yeast inh 18, tim23-1 inh 5, SKKanGAS inh 66*, NALP1 yeast inh -5, TIM10 inh 2 and tim10-1 inh 21.
For Cn1ccc2cc(-c3csc(N4CCC(C(N)=O)CC4)n3)ccc21 the results were NLRP3 yeast inh 8, tim23-1 inh 3, TIM10 inh 1 and tim10-1 inh -6.
Screening O=C(O)c1ccccc1NSc1ccccc1[N+](=O)[O-] returned NLRP3 yeast inh 5, tim23-1 inh 11, SKKanGAS inh 9, NALP1 yeast inh 17, TIM10 inh 20 and tim10-1 inh 27.
`C=CCn1c(NC(=O)c2ccc(C)cc2)nc2ccccc21` gave NLRP3 yeast inh 15, tim23-1 inh 15, SKKanGAS inh 59*, NALP1 yeast inh -8, TIM10 inh -5 and tim10-1 inh 0.
For Cc1ccc(/C=N/NC(=O)c2ccncc2)s1 the results were NLRP3 yeast inh -3, tim23-1 inh 3, SKKanGAS inh -2, NALP1 yeast inh 8, TIM10 inh -15 and tim10-1 inh -9.
`Cc1ccccc1Nc1c(-c2ccccn2)nc2c(C)cccn12` gave NLRP3 yeast inh -86, tim23-1 inh 12, SKKanGAS inh 81*, NALP1 yeast inh -6, TIM10 inh 28 and tim10-1 inh 3.
Screening O=C(Cc1cccs1)N/N=C/C=C\c1ccco1 returned NLRP3 yeast inh 11, tim23-1 inh 20, SKKanGAS inh 7, NALP1 yeast inh -3, TIM10 inh 6 and tim10-1 inh 3.
For CCCCCC(=O)N/N=C/c1ccc([N+](=O)[O-])o1 the results were NLRP3 yeast inh 13, tim23-1 inh 22, SKKanGAS inh 4, NALP1 yeast inh -8, TIM10 inh 26 and tim10-1 inh 22.
